# Source: PubChem BioAssay (NCATS)
# Records with an inconclusive call do not appear. Values without a mark were called inactive. The source made the active and inactive calls. Calls come from the whole dose curve; as a rule, active = well fitted cell-killing curve with a large enough effect; inconclusive = small, poorly fitted or top-dose-only effect, or effect the other way; inactive = no such curve, though single readings can be large or run the other way.
# Test: Quantitative High-Throughput drug screen in 47 multiple myeloma cell lines against the NCATS MIPE library collection: OPM2_DSMZ cell viability assay (AID 1919872); note: nearly all actives have a fitted effect of over 30% in size
# Details: OPM2 myeloma viability, CellTiter-Glo ATP luminescence, 48 h; series mostly up to 45.8 µM; viability (% of DMSO): at the top concentration
# Excerpt: PI: Beverly A. Mock Ph.D.
# Laboratory of Cancer Biology and Genetics,
# Center for Cancer Research, National Cancer Institute,
# National Institute of Health, Bethesda, Maryland
# Drug resistance and disease progression are common in multiple myeloma (MM) patients, underscoring the need for new therapeutic combinations. […] We hypothesized that effective combinations would reduce MYC expression and enhance p16 activity. […] These preclinical data identify potentially useful drug combinations for evaluation in drug-resistant MM and reveal potential mechanisms of combined drug sensitivity.
# Described herein is the primary MIPE qHTS used to cherrypick compounds. Validated compounds were then further tested for potential synergistic activiy.
# [1] Peat TJ, Gaikwad SM, Dubois W, Gyabaah-Kessie N, Zhang S, Gorjifard S, Phyo Z, Andres M, Hughitt VK, Simpson RM, Miller MA, Girvin AT, Taylor A, Williams D, D'Antonio N, Zhang Y, Rajagopalan A, Flietner E, Wilson K, Zhang X, Shinn P, Klumpp-Thomas C, McKnight C, Itkin Z, Chen L, Kazandijian D, Zhang J, Michalowski AM, Simmons JK, Keats J, Thomas CJ, Mock BA. Drug combinations identified by high-throughput screening promote cell cycle transition and upregulate Smad pathways in myeloma. Cancer Lett. 2023 Aug 1;568:216284. doi: 10.1016/j.canlet.2023.216284. Epub 2023 Jun 24. PMID: 37356470; PMCID: PMC10408729.
# SEQUENCE No. (e.g., 1, 2, 3, etc.); […] (e.g., Cells, Incubation, Reagent, etc.); VALUE and DESCRIPTION.
# 1; Cells; 5 uL; white, solid bottom 1536-well Greiner assay plate.
# 2; Compounds; 23 nL; Kalypsis pin tool (Wako USA) equipped with a 1536-well pin head to transfer to the assay plates.
# 3; Incubation; 48 hours; 37C incubation.
# 4; Reagent;5uL; CellTiter Glo (Promega).
# 5; Detector; 425V; Luminescence; Viewlux PerkinElmer.
# NOTES (numbers refer to Sequence numbers above)
# 1. The cell-based screening methods employed in this study were like those previously published. Briefly, the corresponding myeloma cell lines were screened in 1,536-well plates with 500 cells, 5-uL per well for inhibition of cell viability (assessed by measuring ATP levels with CellTiterGlo).
# 2. NCATS MIPE 4.0 library of approved and investigational drugs were added using the Kalypsis pin tool. Wells treated with DMSO only for 100% viability and media only wells for 0% viability were used as controls.
# 3. The assay plates were covered and incubated for 48 hours in a 37C, 5% CO2 incubator with controlled humidity.
# 4. After 48 hours, CellTilter-GloTM luminescent substrate mix (Promega) reagent was added to the assay plate and plates we incubated for 5 min at room temperature.
# 5. Signal was measured as median relative luminescence units on a ViewLux (PerkinElmer) multiplate reader.
# [1] Heske CM, Davis MI, Baumgart JT, Wilson K, Gormally MV, Chen L, Zhang X, Ceribelli M, Duveau DY, Guha R, Ferrer M, Arnaldez FI, Ji J, Tran HL, Zhang Y, Mendoza A, Helman LJ, Thomas CJ. Matrix Screen Identifies Synergistic Combination of PARP Inhibitors and Nicotinamide Phosphoribosyltransferase (NAMPT) Inhibitors in Ewing Sarcoma. Clin Cancer Res. 2017 Dec 1;23(23):7301-7311. doi: 10.1158/1078-0432.CCR-17-1121. Epub 2017 Sep 12. PMID: 28899971; PMCID: PMC6636827.
# Potency is the fitted concentration of half-maximal effect.
SMILES,Potency,viability (% of DMSO)
COc1c(OCCCN2CCOCC2)ccc2c3n(c(=NC(=O)c4cnc(N)nc4)nc12)CCN3,2.04 µM (active),–
CC[C@@H]1C(=O)N(C)c2cnc(Nc3ccc(C(=O)NC4CCC(N5CCN(CC6CC6)CC5)CC4)cc3OC)nc2N1C(C)C (stereo not given in full),0.118 µM (active),–
Clc1cccc(-n2nnnc2NCc2ccccc2Oc2ccccn2)c1Cl,–,104%
COC(=O)Nc1ccc(-c2nc(N3CCOCC3)c3cnn(C4CCN(Cc5cccnc5)CC4)c3n2)cc1,0.296 µM (active),–
CC(C)=CCCC(C)=CCCC(C)=CCSc1ccccc1C(=O)O,4.18 µM (active),–
CCCCCN(CCC12CC3CC(CC(C3)C1)C2)C(=O)NCCCc1ccncc1,–,115%
O=C(CCCCCCNC(=O)c1cnc(N(c2ccccc2)c2ccccc2)nc1)NO,10.5 µM (active),–
CC(C)(C)c1cc(C(C)(C)C)c(NC(=O)c2c[nH]c3ccccc3c2=O)cc1O,–,102%
Cc1cccc(C=NNc2cc(N3CCOCC3)nc(OCCc3ccccn3)n2)c1,6.62 µM (active),–
Cc1c(CN2CCN(S(C)(=O)=O)CC2)sc2c(N3CCOCC3)nc(-c3cnc(N)nc3)nc12,0.105 µM (active),–
CC1COC2(CCN(c3nc(=O)c4cc(C(F)(F)F)cc([N+](=O)[O-])c4s3)CC2)O1 (stereo not given),–,126%
O=c1[nH]c(=O)n(C2CCCO2)cc1F (stereo not given),–,104% [at 92.2 µM]
N#CCNC(=O)c1ccc(-c2ccnc(Nc3ccc(N4CCOCC4)cc3)n2)cc1,20.9 µM (active),–
COc1ccc(F)c(F)c1C(=O)c1cnc(NC2CCN(S(C)(=O)=O)CC2)nc1N,3.32 µM (active),–
Nc1ccccc1NC(=O)c1ccc(CNc2nccc(-c3cccnc3)n2)cc1,2.64 µM (active),–
CCN1CCN(CC(=O)Nc2ccc(-c3cccc4c(=O)cc(N5CCOCC5)oc34)c3sc4ccccc4c23)CC1,3.72 µM (active),–
CC[C@H]1CN2CCc3cc(OC)c(OC)cc3[C@H]2C[C@@H]1C[C@@H]1NCCc2cc(OC)c(OC)cc21,0.418 µM (active),–
CC(C)c1noc(N2CCC(COc3ccc(-c4ccc(S(C)(=O)=O)cc4)nc3)CC2)n1,–,79.8%
CCOc1ccccc1OCCNC(C)Cc1ccc(OC)c(S(N)(=O)=O)c1 (stereo not given),–,103%
CC(C)c1cnn2c(NCc3ccccc3)cc(N[C@@H](CO)[C@H](O)CO)nc12,0.332 µM (active),–

SMILES,Potency,viability (% of DMSO)
COc1cccc2nc(-c3cccs3)nc(NN3C(=O)C=C(C)C3=O)c12,1.48 µM (active),–
CN(C)CCCN=c1c2ccccc2n(C)c2[nH]c(=O)n(C)c(=O)c12,20.9 µM (active),–
COc1ccc(C(=O)CC2(O)C(=O)Nc3c(Cl)ccc(Cl)c32)cc1 (stereo not given),9.35 µM (active),–
Cc1c(Cn2c(C)nc3c(C(=O)O)cc(N4CCOCC4)cc32)cccc1C(F)(F)F,–,117%
N#Cc1c(O)c2c(-c3ccc(-c4ccccc4O)cc3)csc2[nH]c1=O,–,95.5%
COc1cccc2c(NCc3ccccc3)nc(-n3c(N)nc4ccccc43)nc12,8.33 µM (active),–
CCNC(=O)Nc1ccc2ncc(Nc3ccc(C)cc3)nc2n1,–,84.3%
O=C(C=Cc1cccc(S(=O)(=O)Nc2ccccc2)c1)NO,3.82 µM (active),–
CCS(=O)(=O)c1cccc(-c2cc(C(=O)NC3CCN(C)CC3)c(C)c3[nH]c4ncc(C)cc4c23)c1,2.64 µM (active),–
CC1(C)O[C@@H]2C[C@@H]3[C@H]4C[C@@H](F)C5=CC(=O)C=C[C@]5(C)[C@@]4(F)[C@@H](O)C[C@]3(C)[C@]2(C(=O)CO)O1,–,93.6%
O=C(O)CCCc1c[nH]c2ccccc12,–,106%
Nc1ccc(S(=O)(=O)Nc2ncccn2)cc1,–,113%
O=C(Nc1ncc(-c2cc(C(F)F)nn2-c2c(Cl)cccc2Cl)s1)C1CC1,1.05 µM (active),–
c1ccc2c(CCNc3ccc(Nc4ccncc4)cc3)c[nH]c2c1,–,98.4%
O=C(O)CO.[NH2-].[NH2-].[Pt+2],–,107%
COC(=O)C1=C(C)NC(C)=C(C(=O)OCCN2CCN(C(c3ccccc3)c3ccccc3)CC2)C1c1cccc([N+](=O)[O-])c1 (stereo not given),–,98.6%
CCCCOc1c(C(=O)c2c(F)cc(C)cc2F)cnc2n[nH]cc12,7.43 µM (active),–
Cc1ccc(C(=O)Nc2ccc(CN3CCN(C)CC3)c(C(F)(F)F)c2)cc1C#Cc1cnc2cccnn12,5.26 µM (active),–
O=C(NCCCNc1nc(Nc2cccc(NC(=O)N3CCCC3)c2)ncc1I)c1cccs1,16.6 µM (active),–
CC(C)(O)CCc1ccc(OCc2cc(-c3cccc(OC(F)F)c3)c3ncccc3c2)cc1,–,115%
